Assay outcomes from PubChem BioAssay.
RORgamma inh = ROR gamma (mouse) transcription inhibition. Drosophila S2 Gal4-RORgamma UAS-luciferase reporter, 20 h. hit rate 5.4% among 310,000. P51450. Potency, µM (highest dose often 53.6 µM), inactives show top-dose activity change, negative = inhibition, most hits filed as inhibitors. AID 2551; note: potency is the fitted concentration of half-maximal effect; nearly all actives have a fitted effect of over 60% in size
Target sequence (P51450 whole entry, looked up, the tested form may be a part): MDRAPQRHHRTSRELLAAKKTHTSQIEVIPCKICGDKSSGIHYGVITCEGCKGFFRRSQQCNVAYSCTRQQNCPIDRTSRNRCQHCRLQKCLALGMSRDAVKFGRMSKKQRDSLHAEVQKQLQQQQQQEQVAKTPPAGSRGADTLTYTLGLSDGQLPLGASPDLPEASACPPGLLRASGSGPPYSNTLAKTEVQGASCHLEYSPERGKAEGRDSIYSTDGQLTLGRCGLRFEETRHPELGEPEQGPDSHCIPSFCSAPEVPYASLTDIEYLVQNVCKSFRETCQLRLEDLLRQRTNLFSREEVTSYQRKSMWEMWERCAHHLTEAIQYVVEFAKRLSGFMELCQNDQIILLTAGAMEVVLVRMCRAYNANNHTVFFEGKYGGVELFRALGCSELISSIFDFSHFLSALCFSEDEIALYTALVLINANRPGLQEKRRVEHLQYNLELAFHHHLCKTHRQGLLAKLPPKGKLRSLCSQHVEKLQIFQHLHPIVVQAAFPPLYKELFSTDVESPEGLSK
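ROR gamma transcriptional activity was tracked as Gal4-UAS luciferase output in stably transfected Drosophila Schneider cells, with compound added 1 hr before 700 uM copper sulfate induction and a 20 hr ambient-temperature incubation.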
DT40 TDP1 CPT = growth inhibition of DT40 Tdp1-/-;hTDP1 cells with camptothecin (screen for TDP1 inhibitors). chicken DT40 Tdp1-/-;hTDP1 cells + 20 nM CPT, ATP luminescence, 48 h. Potency, µM (highest dose often 46.2 µM), for the others: at the highest dose activity change, negative = growth inhibition, usual class: inhibitors. hit rate 12% among 420,000; note: potency is the fitted concentration of half-maximal effect; nearly all actives have a fitted effect of over 55% in size
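Cell growth measured by CellTiter-Glo luminescence after a minimum 48 h, 37 C compound exposure with 20 nM CPT in Tdp1-knockout DT40 cells stably expressing hTDP1, seeded 400/well; qHTS titration format.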
IL-1B inflam inh = inhibitors of inflammasome signaling (IL-1 beta secretion). hit rate 4.7% among 360,000. AID 743279. activity change, % at 57.5 µM. THP-1 LPS/ATP IL-1B secretion, AlphaLISA, 16 h; hits give low values; in the data active = activity change below about -50%; inconclusive = mostly about -30% to -49%
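Secreted IL-1B measured by AlphaLISA bead assay after 16 h compound exposure of THP-1 cells; compounds (final up to 57.5 uM) added 1 h before LPS (250 ng/mL) and ATP (1.25 mM) stimulation; lower signal means less secretion.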
VP16 counter = Gal4-VP16 reporter inhibition counter-screen | Drosophila S2 Gal4-VP16 UAS-luciferase, luminescence, 20 h | AID 2546 | hit rate 3.5% among 310,000 | Potency, µM (titrated, usually from 53.6 µM), for inactives: at the highest dose activity, negative = inhibition, most hits filed as inhibitors;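 note: Gal4-VP16 expression switched on by copper sulfate through the metallothionein promoter; potency is the fitted concentration of half-maximal effect; nearly all actives have a fitted effect of over 50% in size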
TDP1 cell noCPT = qHTS for Inhibitors of human tyrosyl-DNA phosphodiesterase 1 (TDP1): qHTS in cells in absence of CPT; DT40 Tdp1-/- hTDP1 cells, no CPT, ATP luminescence, 48 h; Potency, µM (series often up to 46.2 µM), inactives show at the highest dose activity change, negative = growth inhibition, most hits filed as inhibitors; hit rate 15% among 420,000; AID 686978, 2013; note: potency is the fitted concentration of half-maximal effect; nearly all actives have a fitted effect of over 55% in size
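Cells were dispensed at 400 per well, compounds added by pin tool, plates incubated ≥48 hr at 37 °C, then CellTiter-Glo added for 30 min at room temperature before luminescence reading. Line: DT40 Tdp1-/- complemented with hTDP1; camptothecin omitted.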
ELG1 repair inh = inhibitors of ELG1-dependent DNA repair in HEK293T cells; HEK293T ELG1-luciferase reporter, luminescence, 16 h; DNA damage induced by 5-fluorouridine; hit rate 2.3% among 330,000; Potency, µM (titrated, usually from 46.1 µM), inactives show at the highest dose activity change, negative = inhibition, actives largely listed as inhibitors; note: potency is the fitted concentration of half-maximal effect; nearly all actives have a fitted effect of over 55% in size
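Cells (2,000 per well) received 5-fluorouridine plus test compound or DMSO and were incubated 16 hr at 37 °C, 5% CO2. Luciferase activity was read by luminescence 30 min after ONE-Glo addition; signal suppression marked inhibition of damage-induced ELG1 function.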
* = called active by the depositor; i = inactive; ? = inconclusive; / = not tested or not shown; [ ] = remark or other dose. This is a sample that favours compounds with a hit; in the whole collection about 21% have one here. Unless noted, calls come from the whole dose curve; as a rule, active = well fitted curve in the direction sought with a large enough effect; inconclusive = small, poorly fitted or top-dose-only effect, or another doubt; inactive = no such curve, though single readings can be large; an effect the other way counts as inactive or inconclusive. % is set by controls: 0 for no effect and ±100 for the full control effect.

SMILES	RORgamma inh	DT40 TDP1 CPT	IL-1B inflam inh	VP16 counter	TDP1 cell noCPT	ELG1 repair inh
CS(=O)(=O)c1ccc(C(=O)OC2CCOC2=O)cc1[N+](=O)[O-] (stereo unspecified)	4.47µM*	?	?	?	?	?
CCC(C)C(=O)Nc1cccc(SC)c1 (stereo unspecified)	-4.7%	/	/	-15.7%[10 µM]	/	?
OC[C@@H]1CN(Cc2ccc(F)cc2)C[C@H](n2cnc3c(N4CCN(c5ccccc5)CC4)ncnc32)O1	/	18.4µM*	-0.8	/	10.3µM*	/
O=C1c2[nH]nc(-c3ccccc3O)c2C(c2ccc(Cl)cc2)N1Cc1ccco1 (stereo unspecified)	/	16.4µM*	/	/	?	/
O=C(NNc1ccc(F)cc1F)c1cccs1	/	0.9%	/	/	-24.5%	/
CC(C)(C)[C@H]1CCC(=O)N(CCSc2ccc(Br)cc2)CC1	/	?	/	/	22.4µM*	/
Cc1cccc(C)c1NC(=O)c1c(O)c2ccccc2[nH]c1=O	/	18.4µM*	-6.1	/	?	7.1%
COc1ccc(CCC(=O)O)cc1	/	-3.6%	/	/	-1.7%	/
CCOC(=O)c1cc(-c2ccccc2)nc2nc(N(CC)CC)sc12	22.6%	-2.7%	-53.9*	?	?	?
Cc1ccc2cc(CN(C(=O)c3cccc(Cl)c3)c3ccccc3)c(=O)[nH]c2c1	/	11.6µM*	/	/	18.4µM*	/
CCCCCc1cc(O)c2c(C)cc(=O)oc2c1	3.16µM*	23.1µM*	-25.2	11.2µM*	16.4µM*	24.8%
CCOC(=O)CN1C(=O)N[C@@H](c2ccccc2)[C@H](C(C)=O)[C@H]1C	/	0.9%	19.3	/	17.0%	/
Cc1ccc(NC(=O)N2CC3CCCN3c3ccccc32)cc1C (stereo unspecified)	/	18.4µM*	/	/	23.1µM*	/
COc1ccccc1N(C(=O)CCl)c1cn(C(C)=O)c2ccccc12	?	4.61µM*	-60.0*	-7.5%	4.61µM*	11.6µM*
CCOCC(=O)Nc1cccc(-c2nc3cccnc3s2)c1C	31.9%	-6.6%	-2.6	3.0%	-29.0%	-24.9%
CCCCCCCC(=O)C(C)C(=O)N(C)[C@H](Cc1ccc(OC)cc1)C(=O)N(C)[C@H](C(N)=O)C(C)C (stereo partly specified)	/	?	-7.4	/	23.1µM*	?
CN(CC(=O)Nc1ccccc1C(F)(F)F)C(=O)c1cc(-c2cccs2)nn1-c1ccccc1	/	12.3%	-11.1	/	-8.5%	?
COc1ccc(Cn2c(C(=O)O)c(CNC3CCCC3)c3ccc(C)cc32)cc1	/	12.5%	/	/	-21.0%	/
CN1C[C@@H]2[C@@H]3C(=O)N(C)C(=O)[C@@H]3[C@](C)(C1=O)N2C(=O)c1ccc(Cl)cc1	/	0.8%	9.6	/	-2.8%	/
Cc1cn2c(=O)c(S(=O)(=O)NC(C)c3ccccc3)c(C)nc2s1 (stereo unspecified)	/	-5.8%	/	/	4.8%	/
O=C(Nc1cc(S(=O)(=O)N2CCOCC2)ccc1N1CCOCC1)c1ccc(S(=O)(=O)N2CCCCC2)cc1	16.9%	-1.5%	-25.9	-5.4%	0.0%	7.3%
Cc1cc(C)c(NC(=O)COC(=O)c2cc([N+](=O)[O-])ccc2N2CCOCC2)c(C)c1	25.4%	-12.0%	i	-4.7%	-5.1%	6.0%
COc1ccc(C(=O)NNC(=O)C(=O)Nc2ccc(C)c(Cl)c2)cc1	7.6%	23.1µM*	-10.7	-5.0%	?	2.5%
CCc1ccc2nc(NC(=O)C3CSC4(C)CCC(=O)N34)sc2c1 (stereo unspecified)	/	-27.5%	-55.3*	/	?	?
CN(C)CCCNC(=S)Nc1ccc(Br)cc1	11.9%	0.8%	-20.8	0.2%	-2.4%	?
SMILES	RORgamma inh	DT40 TDP1 CPT	IL-1B inflam inh	VP16 counter	TDP1 cell noCPT	ELG1 repair inh
CC1CCCC(NC(=O)NC(=O)COC(=O)c2ccc(O)cc2O)C1C (stereo unspecified)	/	?	-12.0	/	?	-17.9%
O=C1CSC(=Nc2ccccc2[N+](=O)[O-])N1	1.3%	3.1%	15.0	2.3%	?	-6.5%
CN(C)CCCN(C(=O)c1ccc(C(=O)c2ccccc2)cc1)c1nc2c(F)cccc2s1	-7.3%	-28.1%	?	-10.3%	-11.6%	1.6%
Cc1cc(NC(=O)c2ccc([N+](=O)[O-])cc2Cl)no1	-21.6%	-21.1%	-20.8	4.2%	8.2%	?
Cn1c2ccccc2c2cc(C(=O)NNC(=O)CCl)sc21	14.1µM*	3.66µM*	-132.6*	-27.7%	9.2µM*	?
CSCC[C@H](N)C(=O)N[C@@H](CCCN=C(N)N)C(=O)N[C@@H](CC(C)C)C(=O)N[C@@H](Cc1ccccc1)C(=O)N[C@H](C(=O)O)C(C)C	4.4%	/	/	-3.9%	/	/
CC(C)(C)c1n[nH]c2c1CCCC2	11.2µM*	8.1%	16.6	-21.4%	-29.7%	4.0%
CCOC(=O)c1ccc(S(=O)(=O)N2CC(=O)Nc3ccccc32)cc1	7.5%	18.4µM*	17.2	-18.4%	18.4µM*	-5.0%
CCOc1ccc(CCNC(=O)CSC(=S)N2CCCC2)cc1OCC	/	20.6µM*	-11.0	/	?	7.4%
Cc1ccc2oc(C(=O)NCC(c3ccc(Cl)cc3)N3CCOCC3)c(C)c2c1 (stereo unspecified)	/	8.2µM*	/	/	10.3µM*	/
Cn1c(=O)c2c(-c3ccccc3)n(Cc3cccnc3)cc2n(C)c1=O	-7.2%	-4.8%	29.7	-3.0%	8.2%	?
CC1CN(CCC(=O)NC(c2cccnc2)C(F)(F)F)Cc2cc(Cl)ccc2O1 (stereo unspecified)	/	-12.8%[9.04 µM]	/	/	?	/
CCOc1ccc(OCC)c(NC(=O)c2cc(-c3cccs3)nc3ccccc23)c1	/	-0.2%	/	/	-12.1%	/
O=S(=O)(Nc1cccc2cccnc12)c1ccc(Br)s1	0.562µM*	/	/	1.12µM*	/	/
CCOc1ccc2nc(NC(=O)C3CCCN(S(=O)(=O)c4cccs4)C3)sc2c1 (stereo unspecified)	?	?	-57.7*	10.9%	?	?
Cc1c(C(=O)NCCCN2CCOCC2)sc2ncnc(N3CCN(c4ccccc4)CC3)c12	-4.1%	16.4µM*	?	-1.9%	20.6µM*	?
